An excerpt weighted towards active compounds, which were near 0.71% of everything screened.
MIN6 prolif = induces beta-cell replication in MIN6 cells; MIN6 cells proliferation, ATPlite luminescence, 48 h; cells starved in 0.2% serum; 100% = growth in 10% serum; proliferation, % at 10 µM; hit rate 0.29% among 330,000;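 active = compounds whose signal lies at least 3.5 SD above the mean of all wells on their plate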;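 also: 0% = DMSO-treated cells in low-serum medium and 100% = 10% serum control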
hiPSC survival = hiPSC single-cell survival enhancement; ATPlite luminescence; 100% = ROCK inhibitor wells, 0% = DMSO; survival enhancement, % at 20 µM; hit rate 0.044% among 360,000; in the data active = survival enhancement above about 18%;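 also: cells exposed to compounds for 16 hours before the ATP read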
TAG inh = inhibitors of triacylglycerol accumulation. H9c2 cells, Nile Red lipid (TAG) fluorescence; cells loaded with 200 µM oleic acid. inhibition, % at 12.5 µM. hit rate 0.66% among 230,000;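 active = pattern-corrected inhibition of lipid staining of at least 50% with the nuclear-stain viability signal not falling by more than 50%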;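 also: 0% = DMSO wells and 100% = triacsin C control wells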
TAG conf = triacylglycerol accumulation inhibition, confirmation; shares compounds with TAG inh; H9c2 lipid accumulation, Nile Red fluorescence; cells loaded with 200 µM oleic acid; AID 651629; hit rate 71% among 990; inhibition, % at 12.5 µM;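 active = mean inhibition across replicates of 40% or more; inactive = mean inhibition below 40%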;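 also: plate controls were DMSO only wells for no effect and Triacsin C treated wells for full effect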
* hit, by the source's call; x = no result given.

SMILES	MIN6 prolif	hiPSC survival	TAG inh	TAG conf
CCC(c1nnnn1-c1ccc2c(c1)OCCO2)N1CCN(C)CC1 (stereo unspecified)	x	-0.1	x	x
O=C(CN(CC1CCCO1)S(=O)(=O)c1ccc(S(=O)(=O)NC2CC2)cc1)Nc1ccccc1 (stereo unspecified)	1.5	5.0	51.1*	38.5
C=CS(=O)(=O)N(Cc1ccccc1)[C@H](CO)CC(C)C	x	1.6	-58.7	x
O=C(c1ccco1)N1CCN(c2ncnc3scc(-c4ccccc4)c23)CC1	-1.9	1.6	-14.4	x
N#Cc1c2c(c(NCCCN3CCOCC3)n3c1nc1ccccc13)CCC2	0.0	3.1	18.5	x
O=c1c2ccccc2nc2c3ccccc3c(NCCN3CCOCC3)nn12	-5.6	x	x	x
Cc1nc2ccc(C(=O)NCCc3c[nH]c4ccccc34)cn2c1N(C)C(=O)CCc1ccccc1	x	1.1	4.3	x
Cc1nc(SCC(=O)N2CCN(c3ccccc3)CC2)n[nH]1	-1.5	0.0	x	x
COc1ccc(OC)c(NC(=O)Nc2nc(C(N)CCc3ccccc3)cs2)c1 (stereo unspecified)	x	-2.2	102.8	x
Cc1ccc(C)c(N(CC(=O)NC2CCCC2)C(=O)CCC(=O)Nc2nccs2)c1	1.3	0.3	x	x
Cc1cccc(C)c1-n1nnnc1C(c1ccnc2ccccc12)N1CCCN(C(=O)OC(C)(C)C)CC1 (stereo unspecified)	x	-0.8	x	x
CCCCCc1ccc(OCCCC[n+]2ccccc2)c(CCCCC)c1	-5.7	-2.0	32.5	x
CC(=O)Nc1ccc(-c2ccnc3c2CC(C(=O)NCc2ccccc2)O3)cc1 (stereo unspecified)	x	-0.8	49.9	x
CCc1nc2ccc(C(=O)Nc3cc(-c4ccccc4)ccc3OC)cn2c1N(CCN(C)C)CC1CC1	x	-3.8	96.4	x
COc1ccc(NC(=O)N(C)[C@H]2C[C@H]3c4[nH]c5ccc(-c6ccc7c(c6)OCO7)cc5c4CCN3C[C@H]2[C@H](C)O)cc1	x	-1.4	59.7*	65.7*
CC(C)CC(N)c1csc(NC(=O)Nc2ccccc2Cc2ccccc2)n1 (stereo unspecified)	x	-5.9	113.9*	69.3*
CCC(C)(C)NC(=O)C(c1ccccc1F)N(Cc1ccco1)C(=O)c1csnn1 (stereo unspecified)	2.6	2.6	53.2*	19.4
CCn1c(CC(=O)Nc2ccccc2F)nnc1SCC(=O)NC1=NCCS1	x	0.0	19.5	x
CC(=O)O[C@H]1C(=O)[C@]2(C)[C@H]([C@H](OC(=O)c3ccccc3)[C@]3(O)C[C@H](OC(=O)[C@H](O)[C@@H](NC(=O)c4ccccc4)c4ccccc4)C(C)=C1C3(C)C)[C@]1(OC(C)=O)CO[C@@H]1C[C@@H]2O	-6.5	-2.0	54.1*	57.0*
C[C@H](CO)N1C[C@H](C)[C@@H](CN(C)Cc2ccccc2C(=O)O)OCc2cnnn2CCCC1=O	x	-0.2	5.4	x
CC1(C(=O)Nc2cccc(Oc3ccccc3)c2)Cc2c(-c3ccc4c(c3)OCO4)ccnc2O1 (stereo unspecified)	x	1.0	63.1*	46.7*
Cc1ccsc1C(=O)OCC(=O)NCCNC(=O)COC(=O)c1sccc1C	5.5	-0.5	4.8	x
CSc1ccc(/C=C/C(=O)c2ccc(NC(=O)Cc3ccccc3)cc2)cc1	-5.7	1.9	59.1*	22.1
C#CCOCCOCCOCCNc1nc(N2CCN(C(=O)[C@H](CCCCN)n3cc([C@@H](N)CO)nn3)CC2)nc(N2CCN(C(=O)[C@H](CCCCN)n3cc([C@@H](N)CC(C)C)nn3)CC2)n1	-1.6	-0.6	69.7*	-0.7
CN1CCN(C(=O)CCCN2C(=O)/C(=C/c3ccc(Cl)cc3)SC2=S)CC1	-2.3	-0.1	-0.2	x
SMILES	MIN6 prolif	hiPSC survival	TAG inh	TAG conf
Cc1cc(C)cc(C(O)c2ncc(-c3ccccc3Cl)[nH]2)c1 (stereo unspecified)	x	-2.4	132.0	x
CCCCn1nnnc1C(c1ccccc1)N1CCN(C/C=C/c2ccccc2)CC1 (stereo unspecified)	x	-0.8	x	x
CC(C)=CCC[C@H](C)C[C@@H]1Cc2[nH]c(=S)[nH]c(=O)c2[C@@H](c2ccc(F)cc2)O1	x	0.1	x	x
CN(NC(=O)c1ccc(Cl)cc1)c1nc(-c2ccccc2)nnc1C(F)(F)F	-3.2	-2.5	1.7	x
Cc1ccc(NC(=O)NNS(=O)(=O)c2ccc(Br)cc2)cc1	-1.9	1.1	12.5	x
CN=C1c2cc3cc(OC)ccc3n2CCN1Cc1ccccc1	x	-2.0	57.3*	50.8*
Cc1ccc(C(=O)NN(C)c2nc3ccccc3nc2C(F)(F)F)cc1	-1.2	-0.2	4.9	x
CC1CC(O)C2C3(C)CCCC2(COC3=O)C12CCC1(CCOC1=O)O2 (stereo unspecified)	x	-1.8	x	x
CSCCC(C(=O)Nc1c(C)cccc1C)N1CCC(Cc2ccccc2)CC1 (stereo unspecified)	x	2.0	x	x
CC(C)(C)c1cc(NC(=O)C2(C)CCN2C(=O)C2(c3ccccc3)CC2)no1 (stereo unspecified)	x	-2.0	22.7	x
COCCCNc1nc(N)c([N+](=O)[O-])c(NCc2ccccc2)n1	0.3	-0.2	x	x
CC(C)COc1ccc(C(=O)Nc2scc(-c3ccc(Cl)cc3Cl)c2C(N)=O)cc1	-4.4	-1.3	59.9*	39.3
Cc1cccc(C(=O)N[C@H](C(=O)Nc2ncc(C)s2)C(C)C)c1	-3.9	-0.2	64.7*	92.8*
COc1ccc(S(=O)(=O)NC(=O)C2(C)CCN2C(=O)Cc2ccccc2Cl)cc1 (stereo unspecified)	x	1.1	12.2	x
O=C(Cn1ncc(Cl)c(Cl)c1=O)c1ccc2c(c1)OCCO2	-6.1	-4.1	4.1	x
Cc1noc(C)c1CSc1nc2[nH]ncc2c(=O)n1-c1ccccc1	-2.2	-0.6	64.3*	90.9*
O=C(CSc1nc(N2CCCCC2)nc(N2CCCCC2)n1)N1CCN(c2ccccc2)CC1	x	-3.2	60.2*	27.4
O=C1NC(c2cccc3ccccc23)Nc2ccc(Cl)cc21 (stereo unspecified)	x	-2.0	52.1*	36.5
Cc1csc(-c2ccc3cc(Cl)cc(Cl)c3n2)n1	x	-2.2	x	x
CCOc1cc(/C=C/C(=O)N(CC)CC(=O)NCc2cccs2)cc(Cl)c1OC	-2.3	-0.2	39.5	x
CCOc1ccc(CCNC(=O)c2cc3sccc3n2CC)cc1OCC	-3.5	-2.5	79.1*	39.8
C#CCN(C[C@@H]1[C@@H](OC(=O)NCc2ccccc2)[C@@H](OC(=O)NCc2ccccc2)CN(C(=O)OC(C)C)N1C(=O)OC(C)C)S(=O)(=O)c1ccc(C)cc1	x	0.0	22.3	x
COc1ccc(NC(=O)O[C@@H](C)[C@@H]2CN3CCc4c([nH]c5ccc(-c6ccc(OC)cc6)cc45)[C@@H]3C[C@@H]2N(C)C(=O)Nc2ccc(OC)cc2)cc1	x	-2.0	72.0*	72.4*
Cc1ccc(F)cc1NC(=O)CSc1nc(Nc2ccccc2)nc(N2CCOCC2)n1	-5.6	-0.5	42.5	x
COc1ccc(-c2ccc3[nH]c4c(c3c2)CCN2C(=O)[C@@H]([C@H](C)O)[C@@H](N(C)C(=O)Nc3ccccc3)C[C@@H]42)cc1	x	-1.5	12.7	x
SMILES	MIN6 prolif	hiPSC survival	TAG inh	TAG conf
O=C(N/N=C/c1ccc(Cl)cc1)c1n[nH]c2c1CCCC2	-2.2	-0.4	58.8*	37.0
O=C(CC[C@H]1O[C@@H](n2cnc3c(NC(=O)c4ccccc4)ncnc32)[C@H](O)[C@@H]1O)NCC1CCN(Cc2ccccc2)CC1	x	-1.4	x	x
Cc1ccc(F)cc1NC(=O)C1CC(=O)N(Cc2ccccc2)C1 (stereo unspecified)	x	-1.7	5.5	x
CC(NC(=O)c1cccc2c1Oc1ccccc1S2)C(=O)O (stereo unspecified)	x	-1.1	x	x
Cc1ccc(NC(=O)c2ccc([N+](=O)[O-])o2)cc1C	-6.0	-2.7	72.7	x
CCOC(=O)C1CCN(C(=O)CCNS(=O)(=O)c2ccc(C)cc2)CC1	1.2	0.5	-0.7	x
O=C(CCC(=O)N1CCOc2ccc(Cl)cc21)NCCCN1CCN(c2ccccc2F)CC1	-3.8	2.1	-9.3	x
NC(Cc1ccc(C(F)(F)F)cc1)c1csc(Nc2ccc(C(=O)NCCCO)cn2)n1 (stereo unspecified)	x	-1.6	57.5*	38.4
